Reference: PubChem BioAssay (NCATS)
Activity calls are given as the source filed them. Calls follow the shape of the dose curve; as a rule, active = well fitted inhibition curve with a large enough effect; inconclusive = small, poorly fitted or top-dose-only effect; inactive = flat fitted curve, though single readings scatter.

Biological target: ATP-dependent DNA helicase Q1 (Homo sapiens) (UniProt P46063)
Assay: qHTS Validation Assay for Inhibitors of RecQ-Like Dna Helicase 1 (RECQ1) (AID 2353);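 as to activity change, negative = inhibition: plate controls were DMSO vehicle for no effect and enzyme-free control for full effect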
Conditions: recombinant RECQ1 helicase DNA unwinding assay; series mostly up to 25.6 µM; activity change, negative = inhibition: at the top concentration
Text: Survival of cells and the faithful propagation of the genome depend on elaborate mechanisms of detecting and repairing DNA damage. Treatment of advanced cancer relies on radiation therapy or chemotherapy, which kill cancer cells by causing extensive DNA damage. It is often found, that cancer cells develop resistance to therapy through enhanced activity of DNA repair functions; this has led to an increased interest in developing drugs that interfere with DNA repair, which could sensitize cancer cells to conventional therapy.
This validation qHTS assay pertains to human RECQ1, which is important in resolving abnormal DNA structures formed during replication or homologous recombination. Shutting down the expression of RECQ1 leads to chromosomal instability and higher radiation sensitivity in cultured cells.
The validation assay was a fluorescence quenching based kinetic qHTS for RECQ1 Helicase DNA unwinding. The activity was measured as ATP-dependent separation of a 20-bp DNA duplex extended by 30-nt single-stranded tails (forked duplex). The forked DNA substrate was tagged with rhodamine fluorophore (carboxytetramethyl rhodamine, TAMRA) and BHQ-2 (Black Hole Quencher 2) dark quencher. Strand separation results in an increase in the fluorescence of TAMRA (excitation 525 nm, emission 598 nm). This substrate construct operates in a red-shifted region where very few compound library members have been noted to fluoresce (PubChem AIDs 593 and 594). An additional feature of the assay is the inclusion of 2.5 ug/ml poly (dIdC), to reduce interference by compounds such as DNA intercalators, a major source of false inhibitors.
Opher Gileadi, Structural Genomics Consortium, University of Oxford
Screening Center PI: Austin, C.P.
Screening Center: NIH Chemical Genomics Center [NCGC]
Three uL of reaction buffer (25 mM Tris-HCl (pH 8.0), 5 mM NaCl, 2 mM MgCl2, 1mM DTT, 0.01% Tween- 20, and 2.5 ug/ml poly(dI-dC), including enzyme (50 nM RECQ1T1), were dispensed into a 1536-well Greiner black assay plate via solenoid-valve based nanoliter dispensers. Compounds (23 nl each in columns 5-48) and control (23 nl each in column 2 as dose-response) were transferred via a Kalypsys pintool equipped with a 1536-pin array. The plates were incubated for 15 min at room temperature, and then 1 ul of substrates (200 nM DNA and 2 mM ATP, final concentrations) was added to start the reaction. The plate was transferred into a ViewLux high-throughput CCD imager where the reaction progress was measured in a discontinuous kinetic mode (two reads spaced 2 hours apart, with intermediate room temperature incubation of the covered assay plate) by using standard red-fluorescence optics (excitation filter 525 nm, emission filter 598 nm). Enzyme-free and vehicle (DMSO) controls were included for signal normalization.
Potency is read from the fitted curve at half-maximal effect.

Sequence of ATP-dependent DNA helicase Q1 (Homo sapiens) (P46063 whole entry, looked up): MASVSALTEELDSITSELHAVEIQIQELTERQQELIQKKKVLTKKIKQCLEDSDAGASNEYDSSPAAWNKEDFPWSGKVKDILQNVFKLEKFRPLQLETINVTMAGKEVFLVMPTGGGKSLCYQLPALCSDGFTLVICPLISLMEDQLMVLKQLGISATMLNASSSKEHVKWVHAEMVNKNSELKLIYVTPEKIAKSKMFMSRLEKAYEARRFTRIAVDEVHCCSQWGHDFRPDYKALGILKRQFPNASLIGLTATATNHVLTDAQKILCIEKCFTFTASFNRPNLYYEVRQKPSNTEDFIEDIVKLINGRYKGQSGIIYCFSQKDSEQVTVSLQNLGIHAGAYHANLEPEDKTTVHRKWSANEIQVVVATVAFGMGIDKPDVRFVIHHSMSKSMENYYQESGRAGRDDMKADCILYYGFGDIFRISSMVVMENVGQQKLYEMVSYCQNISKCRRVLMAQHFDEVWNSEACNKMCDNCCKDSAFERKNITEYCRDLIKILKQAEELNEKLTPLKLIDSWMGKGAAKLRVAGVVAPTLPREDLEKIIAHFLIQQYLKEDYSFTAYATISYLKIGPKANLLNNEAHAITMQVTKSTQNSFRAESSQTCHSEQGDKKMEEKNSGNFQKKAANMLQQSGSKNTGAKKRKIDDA

SMILES | activity change, negative = inhibition | Potency
COC1=C(OC)C(=O)c2ccccc2C1=O | -14.5% (inactive) | 
COc1cccc(OC)c1OCCNCC1COc2ccccc2O1 (stereo not given) | 2.89% (inactive) | 
NCCCCC(=O)O | -3.81% (inactive) | 
COc1cc2c(CCNC(C)=O)c[nH]c2cc1Cl | 0.959% (inactive) | 
CN1CCc2cccc3c2C1Cc1ccc(O)c(O)c1-3 (stereo not given) | -4.68% (inactive) | 
CCCCCCCC/C=C\CCCCCCCC(=O)NCCO | -19.9% (inactive) | 
O=C1NC(O)=NC1(c1ccccc1)c1ccccc1 | -7.43% (inactive) | 
C=C[C@@H]1CN2CC[C@@H]1C[C@H]2[C@H](O)c1ccnc2ccc(OC)cc12 | -2.69% (inactive) | 
CC(C)NC[C@H](O)COc1cccc2[nH]ccc12 | -0.397% (inactive) | 
CN(C)c1nc(N)c(C(=O)N=C(N)N)nc1Cl | 13.8% (inactive) | 
O=c1[nH]c2ccccc2n1CCCN1CCN(C(c2ccccc2)c2ccccc2)CC1 | -2.02% (inactive) | 
O=S(=O)(c1cccc2c(I)cccc12)N1CCCNCC1 | 3.46% (inactive) | 
O=c1[nH]c2cc(C(F)(F)F)ccc2n1-c1cc(C(F)(F)F)ccc1O | -4.24% (inactive) | 
C[C@@H](CN1CCC(Cc2ccccc2)CC1)[C@@H](O)c1ccc(O)cc1 | 1.11% (inactive) | 
COc1cccc(C(=O)NCCN2CCN(c3ccc(Cl)cc3)CC2)c1 | -0.0179% (inactive) | 
N=C(N)SCCc1ccc(CCSC(=N)N)cc1 | 9.03% (inactive) | 
O=C(O)[C@@H]1C[C@H](C(=O)O)N1 | -14.7% (inactive) | 
O=C(c1cc(O)c(O)c([N+](=O)[O-])c1)c1ccccc1F | -11.4% (inactive) | 
Oc1ccccc1O | -1.52% (inactive) | 
O=C(O)CC[C@@H](C(=O)O)N1C(=O)c2ccccc2C1=O | -1.54% (inactive) | 

SMILES | activity change, negative = inhibition | Potency
CN(C)C(N)=NCCC[C@H](N)C(=O)O | -2.97% (inactive) | 
O=C(Nc1ccccc1)c1cc([N+](=O)[O-])ccc1Cl | -2.49% (inactive) | 
CCCCCC(O)c1cccc(OCc2ccc3ccccc3n2)c1 (stereo not given) | -6.04% (inactive) | 
O=C(O)c1cc(=O)c2ccccc2[nH]1 | -0.828% (inactive) | 
Cn1c(=O)c2[nH]c(-c3ccccc3)nc2n(C)c1=O | 3.28% (inactive) | 
O=C(O)/C=C/C(O)c1ccc(Cl)cc1 (stereo not given) | -1.08% (inactive) | 
COc1ccc(/C=C/C(=O)Nc2ccccc2C(=O)O)cc1OC | -5.71% (inactive) | 
O=c1[nH]c2cc([N+](=O)[O-])c([N+](=O)[O-])cc2[nH]c1=O | 2.13% (inactive) | 
C=C/C(C)=C/[C@@]1(C)SC(=O)C(C)=C1O |  | 8.91 µM (active)
CC(COc1ccc(/C=C/c2ccccc2)cc1)[N+](C)(C)C (stereo not given) | -7.41% (inactive) | 
Cc1ccc(C(=O)O[C@H](C(=O)O)[C@@H](OC(=O)c2ccc(C)cc2)C(=O)O)cc1 (tested in a mixture with another compound) | 3.24% (inactive) | 
C[N+](C)(CCCCCC[N+](C)(C)CCCN1C(=O)c2cccc3cccc(c23)C1=O)CCCN1C(=O)c2cccc3cccc(c23)C1=O | -74.5% (inactive) | 
CN[C@H](CC(C)C)C(=O)N[C@H]1C(=O)N[C@@H](CC(N)=O)C(=O)N[C@H]2C(=O)N[C@H]3C(=O)N[C@H](C(=O)N[C@H](C(=O)O)c4cc(O)cc(O)c4-c4cc3ccc4O)[C@H](O)c3ccc(c(Cl)c3)Oc3cc2cc(c3O[C@@H]2O[C@H](CO)[C@@H](O)[C@H](O)[C@H]2O[C@H]2C[C@](C)(N)[C@H](O)[C@H](C)O2)Oc2ccc(cc2Cl)[C@H]1O | -7.81% (inactive) | 
NC(CCCP(=O)(O)O)C(=O)O (stereo not given) | 0.0167% (inactive) | 
O=C(O)CC1CCCc2ccccc2C1O (stereo not given) | 3.19% (inactive) | 
NCCSSCCN | -4.89% (inactive) | 
CN1C2CCC1CC(OC(=O)C(O)c1ccccc1)C2 (stereo not given) | 1.03% (inactive) | 
O=C1C(SCCO)=C(SCCO)C(=O)c2ccccc21 | -6.21% (inactive) | 
c1cnc2c(c1)ccc1cccnc12 | 5.78% (inactive) | 
N#C/C(=C\c1ccc(O)c(O)c1)C(=O)NCCCc1ccccc1 | -13.6% (inactive) | 
